Experimental findings from ChEMBL document CHEMBL4303122, “Identification of potential treatments for COVID-19 through artificial intelligence-enabled phenomic analysis of human cells infected with SARS-CoV-2” (2020) are described below.

Over roughly 1,600 compounds, “Hit score” has its median near 0.13; the highest 2% begin near 0.46. For the sample, the highest values were picked, then their nearest neighbours and some compounds at random.

The experiment relates to SARS-CoV-2. The experiment in a line: Antiviral activity against SARS-CoV-2 (USA-WA1/2020 strain) measured by imaging in HRCE cells at MOI 0.4 after 96 hrs (reported as hit score from 0-1 for on-disease vs off-disease activity: scores >0.6 considered hits). The format is functional, Homo sapiens.
Take `CCC(=O)NC[C@@H]1C[C@H]1c1cccc2c1CCO2` [TASIMELTEON]: the Hit score is reported as 0.1536. The figure for `Cc1cn(-c2cc(NC(=O)c3ccc(C)c(Nc4nccc(-c5cccnc5)n4)c3)cc(C(F)(F)F)c2)cn1` [NILOTINIB] is 0.4816; for `Cc1ccc2c(c1)[C@]13CCCC[C@@H]1[C@H](C2)N(C)CC3` [DIMEMORFAN] it is 0.08461; for `C=CCNc1nc(NCC=C)nc(N2CCN(C(c3ccc(F)cc3)c3ccc(F)cc3)CC2)n1` [ALMITRINE] it is 0.7206.

Regarding `COc1cc([C@@H]2c3cc4c(cc3[C@@H](O[C@@H]3O[C@@H]5CO[C@@H](C)O[C@H]5[C@H](O)[C@H]3O)[C@H]3COC(=O)[C@H]23)OCO4)cc(OC)c1OP(=O)(O)O` [ETOPOSIDE PHOSPHATE], the Hit score was found to be 0.05858. On to `COc1ccccc1OC(=O)c1ccccc1OC(C)=O` [GUACETISAL], for which the Hit score is given as 0.1414.

`CO[C@]12C[C@@H](COC(=O)c3cncc(Br)c3)CN(C)[C@@H]1Cc1cn(C)c3cccc2c13` [NICERGOLINE] displayed a Hit score of 0.1321. In turn, `O=P(O)(O)C(Sc1ccc(Cl)cc1)P(=O)(O)O` [TILUDRONIC ACID] came in with a Hit score of 0.04613.

As for `COc1cc(N2CCC(N3CCN(C)CC3)CC2)ccc1Nc1ncc(Cl)c(Nc2ccccc2P(C)(C)=O)n1` [BRIGATINIB], the Hit score is given as 0.1463. Take `Clc1ccc(C(OCCN2CCCCC2)c2ccccc2)cc1` (configuration not stated) [CLOPERASTINE]: the Hit score was 0.5618.

`CC(C)NC[C@H](O)COc1ccc(CCOCC2CC2)cc1` [LEVOBETAXOLOL] had a Hit score of 0.4949. `CNC(=O)c1cc(Oc2ccc(NC(=O)Nc3ccc(Cl)c(C(F)(F)F)c3)cc2)ccn1` [SORAFENIB] registered a Hit score of 0.2484. The compound `COc1ccccc1OCCNCC(O)COc1cccc2[nH]c3ccccc3c12` (configuration not stated) [CARVEDILOL] registered a Hit score of 0.5244. To `C[C@]12C=CC(=O)N[C@@H]1CC[C@@H]1[C@@H]2CC[C@]2(C)[C@@H](C(=O)Nc3cc(C(F)(F)F)ccc3C(F)(F)F)CC[C@@H]12` [DUTASTERIDE] belongs 0.3162; to `CCN(CC)C(=O)Nc1ccc(OCC(O)CNC(C)(C)C)c(C(C)=O)c1` (configuration not stated) [CELIPROLOL], 0.5089.

As to `C[C@H](C(=O)O)c1ccc(-c2ccccc2)c(F)c1` [ESFLURBIPROFEN], the Hit score is given as 0.1907. The compound `CC[C@@H](CO)NC(=O)[C@@H]1C=C2c3cccc4[nH]cc(c34)C[C@H]2N(C)C1` [METHYLERGONOVINE] returned a Hit score of 0.219. The compound `CC1(C)S[C@@H]2[C@H](NC(=O)[C@H](NC(=O)N3CCN(S(C)(=O)=O)C3=O)c3ccccc3)C(=O)N2[C@H]1C(=O)O` [MEZLOCILLIN] had a Hit score of 0.1621.

In turn, `O=C(O)COCCN1CCN([C@H](c2ccccc2)c2ccc(Cl)cc2)CC1` [LEVOCETIRIZINE] yielded a Hit score of -0.05445. The figure for `O=C(O)c1ccc(NC(=O)[C@H](Cc2ccc(O)cc2)NC(=O)c2ccccc2)cc1` [BENTIROMIDE] is 0.2686. To `CCCCCC(=O)O[C@]1(C(C)=O)CC[C@H]2[C@@H]3CCC4=CC(=O)CC[C@]4(C)[C@H]3CC[C@@]21C` [HYDROXYPROGESTERONE CAPROATE] belongs 0.1371; to `CC(C)NCC(O)COc1ccc(COCCOC(C)C)cc1` (configuration not stated) [BISOPROLOL], 0.1972. To `O=C(O)c1cccc(-c2noc(-c3ccccc3F)n2)c1` belongs 0.2151; to `OCC(O)COc1cccc2ccccc12` (configuration not stated), 0.1908. The compound `OC[C@H]1OC(O)[C@H](O)[C@@H](O)[C@@H]1O` (stereo partly drawn) [DEXTROSE] displayed a Hit score of 0.07162. `COc1ccc2c3c1O[C@H]1C[C@@H](O)C=C[C@@]31CCN(C)C2` [GALANTAMINE] displayed a Hit score of 0.2532. The compound `CC(C)(C)NC[C@H](O)COc1nsnc1N1CCOCC1` [TIMOLOL] showed a Hit score of 0.174. The figure for `CCCCCCCCCCCC(=O)OCC(O)CO` (stereo not drawn) [GLYCEROL MONOLAURATE] is 0.1728; for `COc1cc(Nc2ncc(F)c(Nc3ccc4c(n3)NC(=O)C(C)(C)O4)n2)cc(OC)c1OC` [R-406] it is 0.1646; for `CS(=O)(=O)c1ccc(C(=O)Nc2ccc(Cl)c(-c3ccccn3)c2)c(Cl)c1` [VISMODEGIB] it is 0.5244.

`Cc1ccc(Cl)c(OCC(O)CNC(C)(C)C)c1` (configuration not stated) [BUPRANOLOL]: the Hit score is 0.4669. The figure for `O=C(C[S+]([O-])Cc1ccco1)NC/C=C\COc1cc(CN2CCCCC2)ccn1` (configuration not stated) [LAFUTIDINE] is 0.2245. The figure for `O=C(Nc1c(Cl)cncc1Cl)c1ccc(OC(F)F)c(OCC2CC2)c1` [ROFLUMILAST] is 0.1334; for `CC(C)(C)NCC(O)COc1ccc(NC(=O)NC2CCCCC2)cc1` (configuration not stated) [TALINOLOL] it is 0.1441; for `Sc1ncnc2nc[nH]c12` [MERCAPTOPURINE ANHYDROUS] it is 0.2212. The figure for `CCCCC(F)(F)[C@@]1(O)CC[C@H]2[C@@H](CC(=O)[C@@H]2CCCCCCC(=O)O)O1` [LUBIPROSTONE] is 0.08446. `Nc1cccc2c(=O)[nH][nH]c(=O)c12.[Na+]`: the Hit score was found to be 0.2367. Consider `O=c1ncnc2n([C@H]3O[C@@H](CO)[C@H](O)[C@@H]3O)[nH]cc1-2` [ALLOPURINOL RIBOSIDE], for which the Hit score was found to be 0.1953.

Consider `CC(C)(C)NCC(O)c1ccccc1Cl` (configuration not stated) [TULOBUTEROL], for which the Hit score worked out at -0.01366. For the compound `C#C[C@]1(O)CC[C@H]2[C@@H]3CCC4=CC(=O)CC[C@@H]4[C@H]3CC[C@@]21C` [NORETHINDRONE], the Hit score is given as 0.1388. Take `Cc1ccc2c(Cl)cc(Cl)c(O)c2n1` [CHLORQUINALDOL]: the Hit score is 0.2863.

The compound `N[C@@H](CCN[C@@H](CCN1CC[C@H]1C(=O)O)C(=O)O)C(=O)O` gave a Hit score of 0.1041. For `O=C(O[C@H]1C[C@H]2CC[C@@H](C1)[N+]21CCCC1)C(O)(c1ccccc1)c1ccccc1` [TROSPIUM], the Hit score was 0.08693. To `C[C@H](Nc1ncnc2nc[nH]c12)c1cc2cccc(Cl)c2c(=O)n1-c1ccccc1` [DUVELISIB] belongs 0.6035. `CN[C@@H](C)[C@H](O)c1ccccc1.Cl` [EPHEDRINE HYDROCHLORIDE] showed a Hit score of 0.3718.

The compound `O=C(Nc1cc(Cl)cc(Cl)c1O)c1c(O)c(Cl)cc(Cl)c1Cl` [OXYCLOZANIDE] gave a Hit score of 0.1882.

Take `N#Cc1ccnc(N2C(=O)CC[C@H]2C(=O)N(c2cncc(F)c2)[C@H](C(=O)NC2CC(F)(F)C2)c2ccccc2Cl)c1` [IVOSIDENIB]: the Hit score was determined as 0.2722.
